Read-out in assay [1]: E-selectin (Homo sapiens) (UniProt P16581)
As to the kind of experiment: BSK_LPS_Eselectin: BioMAP Diversity Plus: LPS Assay for Eselectin Biomarker Activity (AID 2283077). The following applies: primary human HUVEC with PBMC; actives raise or lower the signal. Put shortly:
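ELISA readout of E-selectin, 24 h post-dose, HUVEC + PBMC co-culture (LPS system). Gain or loss of signal vs DMSO baseline, bidirectional fit.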

Assay [2] can be described thus: BSK_LPS_SRB: Viability Assessment in the BioMAP Diversity Plus: LPS Assay (AID 2283079).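 Also: total protein by sulforhodamine B absorbance as a cytotoxicity measure; measured one day after compound addition; fitted in both directions against DMSO so loss or gain of signal counts.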 As to conditions: primary human HUVEC with PBMC. In a few lines: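 HUVEC + PBMC co-culture, LPS-stimulated; compound 24 h. 10% TCA fix, 0.1% SRB stain, A560. Bidirectional fit vs DMSO.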
Read-out in assay [3]: Monocyte Chemoattractant Protein-1 (MCP1), CCL2 (gene 6347)
Briefly: BSK_LPS_MCP1: BioMAP Diversity Plus: LPS Assay for Monocyte Chemoattractant Protein-1 (MCP1) Biomarker Activity (AID 2283081). As to conditions: primary human HUVEC with PBMC; actives raise or lower the signal. In a few lines:
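ELISA read-out of MCP-1 after 24 h chemical dosing of a human umbilical vein endothelial cell/peripheral blood mononuclear cell co-culture stimulated with LPS. Gain or loss of signal fitted relative to DMSO controls.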

Read-out in assay [4]: Macrophage colony-stimulating factor (MCSF), CSF1 (gene 1435)
As to the kind of experiment: BSK_LPS_MCSF: BioMAP Diversity Plus: LPS Assay for Macrophage colony-stimulating factor (MCSF) Biomarker Activity (AID 2283083). As to conditions: primary human HUVEC with PBMC; actives raise or lower the signal. Put shortly:
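HUVEC + PBMC co-culture (human primary), 24 h post-dose; M-CSF by ELISA; gain/loss of signal fitted bidirectionally vs DMSO baseline.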

Read-out in assay [5]: Tissue Factor, F3 (gene 2152)
Briefly: BSK_LPS_TissueFactor: BioMAP Diversity Plus: LPS Assay for Tissue Factor Biomarker Activity (AID 2283084). As to conditions: primary human HUVEC with PBMC; actives raise or lower the signal. Put shortly:
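HUVEC/PBMC co-culture, LPS-activated; CD142 ELISA read 24 h post-dose; bidirectional curve fit vs DMSO negative control.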

Read-out in assay [6]: Vascular cell adhesion molecule 1 (VCAM1), VCAM1 (gene 7412)
Briefly: BSK_LPS_VCAM1: BioMAP Diversity Plus: LPS Assay for Vascular cell adhesion molecule 1 (VCAM1) Biomarker Activity (AID 2283086). The following applies: primary human HUVEC with PBMC; actives raise or lower the signal. In a few lines: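 Human umbilical vein endothelial cells co-cultured with peripheral blood mononuclear cells under LPS stimulation were exposed to test chemical for 24 h. VCAM-1 levels were then measured by ELISA, with bidirectional curve fitting relative to DMSO as negative control and baseline.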

Read-out in a further assay: CD38, CD38 (gene 952)
As to the kind of experiment: BSK_SAg_CD38: BioMAP Diversity Plus: SAg Assay for CD38 Biomarker Activity (AID 2283087). The following applies: primary human HUVEC with PBMC; actives raise or lower the signal. Put shortly:
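Fluorescence ELISA of cell-surface CD38 served as the read-out, with either increase or decrease fitted against DMSO controls. Cells were a human umbilical vein endothelium plus PBMC co-culture under SEB/TSST-1 stimulation, measured 24 h after dosing.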

Read-out in the next assay: CD40, CD40 (gene 958)
As to the kind of experiment: BSK_SAg_CD40: BioMAP Diversity Plus: SAg Assay for CD40 Biomarker Activity (AID 2283088). As to conditions: primary human HUVEC with PBMC; actives raise or lower the signal. In a few lines:
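HUVEC/PBMC co-culture, 24 h post-dose; CD40 by ELISA, fluorescence intensity; bidirectional fit vs DMSO negative control.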

Read-out in another assay: CD69, CD69 (gene 969)
As to the kind of experiment: BSK_SAg_CD69: BioMAP Diversity Plus: SAg Assay for CD69 Biomarker Activity (AID 2283089).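 As to AC50: cell surface CD69 protein quantified by ELISA with fluorescence detection.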 As to conditions: primary human HUVEC with PBMC; actives raise or lower the signal. In a few lines:
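Primary human vascular co-culture (umbilical vein endothelium with peripheral blood mononuclear cells) exposed to test chemical for 24 h. CD69 levels quantified by fluorescence ELISA; DMSO served as negative control for bidirectional fitting.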

Read-out in assay [7]: E-selectin (Homo sapiens) (UniProt P16581)
Briefly: BSK_SAg_Eselectin: BioMAP Diversity Plus: SAg Assay for Eselectin Biomarker Activity (AID 2283091). The following applies: primary human HUVEC with PBMC; actives raise or lower the signal. In a few lines:
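E-selectin ELISA readout at 24 h post-dosing in human umbilical vein endothelial cell/PBMC co-culture; gain or loss of signal fitted relative to DMSO baseline.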

Read-out in assay [8]: Monokine induced gamma interferon (MIG), CXCL9 (gene 4283)
As to the kind of experiment: BSK_SAg_MIG: BioMAP Diversity Plus: SAg Assay for Monokine induced gamma interferon (MIG) Biomarker Activity (AID 2283092). The following applies: primary human HUVEC with PBMC; actives raise or lower the signal. In a few lines:
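Endothelial cells and PBMC were co-cultured, exposed to test chemicals, and sampled 24 h later. MIG was measured by ELISA, and responses were fitted in both directions relative to DMSO.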

Read-out in assay [9]: Interleukin-8 (IL8), CXCL8 (gene 3576)
As to the kind of experiment: BSK_SAg_IL8: BioMAP Diversity Plus: SAg Assay for Interleukin-8 (IL8) Biomarker Activity (AID 2283094). The following applies: primary human HUVEC with PBMC; actives raise or lower the signal. Put shortly: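 Human umbilical vein endothelial cells co-cultured with peripheral blood mononuclear cells; IL-8 measured by ELISA 24 h after chemical dosing. Bidirectional concentration-response fitting used DMSO as negative control and activity baseline.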

A short description of assay [10]: BSK_SAg_Proliferation: Cell Proliferation Assessment in the BioMAP Diversity Plus: SAg Assay (AID 2283095).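 Also: relative cell number as total protein by SRB absorbance in sub-confluent culture.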 As to conditions: primary human HUVEC with PBMC. Put shortly:
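Human umbilical vein endothelial cells co-cultured with peripheral blood mononuclear cells; total protein measured by sulforhodamine B staining (0.1% SRB after 10% TCA fixation), absorbance at 560 nm, at 96 h. Bidirectional fit against DMSO baseline.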

Assay [11] is described as follows: BSK_SAg_SRB: Viability Assessment in the BioMAP Diversity Plus: SAg Assay (AID 2283096).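 Also: cells read one day after compound addition; hits may be either gain or loss of signal compared with DMSO.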 As to conditions: primary human HUVEC with PBMC. Put shortly: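 Human umbilical vein endothelial cells co-cultured with PBMC, read 24 h after compound dosing. Total protein measured by sulforhodamine B staining (0.1% SRB after 10% TCA fixation, absorbance 560 nm); bidirectional fit versus DMSO baseline.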

In assay [12] the target is human Thyroid Receptor alpha (THRa1), THRA (gene 7067) (UniProt P10827). Briefly: ATG_THRa1_TRANS: Attagene TRANS-FACTORIAL HepG2 Assay for human Thyroid Receptor alpha (THRa1) (AID 2283014; active = hit-call score of the fitted dose curve at least 0.9, where 1 is the maximum). In a few lines:
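Transient HepG2 transfection, NR-Gal4 chimera driving GAL4-UAS reporters; 24 h compound exposure; total RNA, oligo(dT) RT, PCR, fluorescent primer extension, capillary electrophoresis. Upward direction vs DMSO control.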

A short description of assay [13]: BSK_3C_Vis: BioMAP Diversity Plus: 3C Assay for Morphology Visualization (AID 2283025).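 Also: fitted both ways so gain or loss versus DMSO counts.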 As to conditions: primary human endothelial cells (HUVEC). Put shortly:
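Human umbilical vein endothelial cells in the 3C system were imaged by light microscopy 24 h after chemical dosing to record cell morphology. Activity was fitted bidirectionally against DMSO as negative control and baseline; the endpoint serves as a background control.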

Read-out in assay [14]: Transforming growth factor beta 1 (TGFb1), TGFB1 (gene 7040)
Briefly: BSK_BE3C_TGFb1: BioMAP Diversity Plus: BE3C Assay for Transforming growth factor beta 1 (TGFb1) Biomarker Activity (AID 2283036). The following applies: primary human bronchial epithelial cells; actives raise or lower the signal. In a few lines:
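Human primary bronchial epithelial cells (BE3C system) were dosed with chemical and TGF-b1 levels measured by ELISA at 24 h. Activity was fitted bidirectionally relative to DMSO negative control as baseline.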

Read-out in assay [15]: Transforming growth factor beta 1 (TGFb1), TGFB1 (gene 7040)
Briefly: BSK_KF3CT_TGFb1: BioMAP Diversity Plus: KF3CT Assay for Transforming growth factor beta 1 (TGFb1) Biomarker Activity (AID 2283072). As to conditions: primary human keratinocytes with fibroblasts; actives raise or lower the signal. Put shortly: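 Human keratinocyte plus foreskin fibroblast primary co-culture, dosed with chemical for 24 h. TGF-b1 quantified by ELISA. Activity fitted bidirectionally against DMSO negative control as baseline.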

The target in assay [16] is Estrogen receptor (Homo sapiens) (UniProt P03372). Briefly: ATG_ERa_TRANS: Attagene TRANS-FACTORIAL HepG2 Assay for human Estrogen Receptor alpha (ERa) (AID 2282970; active = hit-call score of the fitted dose curve at least 0.9, where 1 is the maximum). The following applies: HepG2 Attagene TRANS ERa GAL4 reporter, mRNA. In a few lines:
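After 24 h of compound treatment, RNA from HepG2 cells bearing transfected GAL4-UAS reporter constructs is converted to cDNA, amplified and fluorescently labelled. Capillary electrophoresis resolves the ERa-linked reporter; DMSO serves as negative control.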

In assay [17] the target is human RAR-related Orphan Receptor gamma (RORg), RORC (gene 6097) (UniProt P51449). Briefly: ATG_RORg_TRANS: Attagene TRANS-FACTORIAL HepG2 Assay for human RAR-related Orphan Receptor gamma (RORg) (AID 2283011; active = hit-call score of the fitted dose curve at least 0.9, where 1 is the maximum). Put shortly:
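Transient MRTU transfection of HepG2 (TRANS format, exogenous NR-Gal4 chimera). 24 h dosing. Total RNA → oligo(dT) RT → PCR → 6-FAM labelling → HpaI cut → CE. Gain vs DMSO.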

Molecules are shown by their SMILES. Inconclusive results are not listed. Activity calls are given as the source filed them. The calls were made as follows, unless noted: active = hit-call score of the fitted dose curve at least 0.9, where 1 is the maximum; inactive = score below 0.9.

Chain of Estrogen receptor (Homo sapiens) (P03372 whole entry, looked up, the tested form may be a part): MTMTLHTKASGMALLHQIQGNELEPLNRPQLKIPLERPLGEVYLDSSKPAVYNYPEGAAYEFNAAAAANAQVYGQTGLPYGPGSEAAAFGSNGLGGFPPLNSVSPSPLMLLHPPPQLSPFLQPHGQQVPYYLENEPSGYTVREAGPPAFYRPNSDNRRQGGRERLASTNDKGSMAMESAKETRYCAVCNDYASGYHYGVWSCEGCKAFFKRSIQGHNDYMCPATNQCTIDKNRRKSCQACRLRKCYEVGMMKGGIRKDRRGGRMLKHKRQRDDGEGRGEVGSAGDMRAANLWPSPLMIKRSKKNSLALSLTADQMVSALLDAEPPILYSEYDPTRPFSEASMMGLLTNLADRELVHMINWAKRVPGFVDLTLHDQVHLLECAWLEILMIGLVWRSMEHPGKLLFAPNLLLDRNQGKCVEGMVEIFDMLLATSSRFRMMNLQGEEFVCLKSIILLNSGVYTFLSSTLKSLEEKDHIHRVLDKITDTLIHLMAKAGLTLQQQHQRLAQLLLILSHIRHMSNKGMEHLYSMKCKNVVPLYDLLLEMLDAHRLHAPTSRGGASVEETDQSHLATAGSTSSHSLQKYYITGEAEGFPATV
Chain of human Thyroid Receptor alpha (THRa1), THRA (gene 7067) (P10827 whole entry, looked up, the tested form may be a part): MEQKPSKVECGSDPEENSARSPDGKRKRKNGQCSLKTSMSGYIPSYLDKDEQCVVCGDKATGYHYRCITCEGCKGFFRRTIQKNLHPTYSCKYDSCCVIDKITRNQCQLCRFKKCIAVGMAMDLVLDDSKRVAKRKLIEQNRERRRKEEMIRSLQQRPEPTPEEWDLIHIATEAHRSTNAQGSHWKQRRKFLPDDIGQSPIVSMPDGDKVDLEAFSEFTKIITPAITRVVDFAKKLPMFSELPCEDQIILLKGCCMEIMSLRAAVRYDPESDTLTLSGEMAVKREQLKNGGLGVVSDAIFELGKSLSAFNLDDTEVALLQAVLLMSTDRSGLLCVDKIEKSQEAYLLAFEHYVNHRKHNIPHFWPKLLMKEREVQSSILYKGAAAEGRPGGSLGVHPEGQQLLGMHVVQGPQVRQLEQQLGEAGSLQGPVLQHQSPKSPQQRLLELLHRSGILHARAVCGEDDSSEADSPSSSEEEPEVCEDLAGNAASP
Chain of E-selectin (Homo sapiens) (P16581 whole entry, looked up): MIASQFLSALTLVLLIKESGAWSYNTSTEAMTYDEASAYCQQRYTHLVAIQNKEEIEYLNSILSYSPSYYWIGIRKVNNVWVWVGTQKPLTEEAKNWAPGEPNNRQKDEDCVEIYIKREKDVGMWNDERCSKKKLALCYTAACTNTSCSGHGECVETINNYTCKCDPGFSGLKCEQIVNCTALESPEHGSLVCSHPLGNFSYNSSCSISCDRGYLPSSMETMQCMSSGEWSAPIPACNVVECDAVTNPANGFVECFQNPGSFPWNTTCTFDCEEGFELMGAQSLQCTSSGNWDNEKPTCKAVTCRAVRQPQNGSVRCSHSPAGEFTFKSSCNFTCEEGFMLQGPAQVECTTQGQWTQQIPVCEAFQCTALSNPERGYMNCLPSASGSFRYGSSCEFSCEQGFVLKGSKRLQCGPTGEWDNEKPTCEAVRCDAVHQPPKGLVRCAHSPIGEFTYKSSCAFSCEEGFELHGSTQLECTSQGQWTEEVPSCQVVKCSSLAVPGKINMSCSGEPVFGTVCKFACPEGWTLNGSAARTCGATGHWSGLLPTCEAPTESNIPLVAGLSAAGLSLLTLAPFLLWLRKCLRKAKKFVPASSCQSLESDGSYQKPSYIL
Chain of human RAR-related Orphan Receptor gamma (RORg), RORC (gene 6097) (P51449 whole entry, looked up, the tested form may be a part): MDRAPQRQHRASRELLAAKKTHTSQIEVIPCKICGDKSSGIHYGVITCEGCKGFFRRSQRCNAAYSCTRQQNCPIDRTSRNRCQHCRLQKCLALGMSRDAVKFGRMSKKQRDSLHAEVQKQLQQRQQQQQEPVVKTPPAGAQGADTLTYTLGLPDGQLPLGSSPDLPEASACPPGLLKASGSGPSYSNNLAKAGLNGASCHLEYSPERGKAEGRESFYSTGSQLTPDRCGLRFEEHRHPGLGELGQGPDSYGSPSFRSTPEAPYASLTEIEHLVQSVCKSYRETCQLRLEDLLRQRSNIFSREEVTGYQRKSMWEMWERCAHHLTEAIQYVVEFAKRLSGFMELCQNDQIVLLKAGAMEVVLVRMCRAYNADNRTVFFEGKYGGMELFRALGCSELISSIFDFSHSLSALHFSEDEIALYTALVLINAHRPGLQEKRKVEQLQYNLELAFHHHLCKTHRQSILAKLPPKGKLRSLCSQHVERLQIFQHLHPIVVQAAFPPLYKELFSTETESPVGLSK

Regarding `O=[N+]([O-])O`, the outcome in assay [1], in assay [2], in assay [3], in [4], in [5] and in [6] was inactive. Further, the outcome is “inactive” in the assay with CD38, CD38 (gene 952); “inactive” with CD40, CD40 (gene 958); “inactive” in the assay with CD69, CD69 (gene 969); “inactive” in assay [7]; “inactive” in [8]; “inactive” in assay [9]. Besides, the result in assay [10] and in assay [11] was inactive.
With `CC(C)COP(=O)(OCC(C)C)OCC(C)C`, the molecule was classed as inactive in assay [12], in [13], in assay [14], in assay [15], in assay [1] and in assay [2]. Moreover, the outcome in [3] is “inactive”; in assay [4] it was “inactive”; in assay [5], “inactive”; in assay [6] it was “inactive”; with CD38, CD38 (gene 952), “inactive”; with CD40, CD40 (gene 958), “inactive”. Besides, the outcome was “inactive” with CD69, CD69 (gene 969); “inactive” in assay [7]; “inactive” in assay [8]; “inactive” in assay [9]; “inactive” in assay [10]; “inactive” in assay [11].
Turning to `BrCBr`, the molecule was called inactive in assay [16], in assay [17] and in assay [12].
What is called AC50 is the concentration at which the activity in the assay is half-maximal. Consider `c1ccc(Nc2ccc3ccccc3c2)cc1`, for which the AC50 was 4.65 µM (active) in assay [16], 8.8 µM (active) in assay [13] and 26.6 µM (active) in [15]. In addition, the result in assay [14], in [1], in assay [2], in assay [3], in assay [4] and in [5] was inactive. In addition, the outcome in assay [6] was “inactive”; with CD38, CD38 (gene 952), “inactive”; with CD40, CD40 (gene 958) it was “inactive”; with CD69, CD69 (gene 969), “inactive”; in [7] it was “inactive”; in assay [8], “inactive”. Also, the result in assay [9], in assay [10] and in [11] was inactive.
For `SCc1ccco1`, the concentration at half-maximal activity (AC50) in assay [16] is 54.1 µM (active).
With `CC1CCC(=O)O1` (configuration not stated), the outcome in assay [17] was inactive.
For `CCCCCCCCCCCC#N`, the call in [12], in [14], in [15], in [2], in assay [3] and in assay [8] was inactive. The result in [11] was inactive. The AC50 in [13] is 40.2 µM (active); in [1] it was 31.5 µM (active); in assay [4] it was 38 µM (active); in [5], 24.1 µM (active); in [6], 33.6 µM (active); in the assay with CD38, CD38 (gene 952), 35.6 µM (active). In addition, the AC50 in the assay with CD40, CD40 (gene 958) was 27.7 µM (active); with CD69, CD69 (gene 969), 33.7 µM (active); in assay [7], 31.3 µM (active); in [9] it was 32.7 µM (active).

Values taken from PubChem BioAssay (EPA / NIEHS).
